Source: PubChem BioAssay (several laboratories)
TIM10 inh – growth inhibitors of TIM10 yeast strain; S. cerevisiae TIM10 strain growth, BacTiter-Glo luminescence, 24 h; inhibition, % at 10 µM; 330,000 tested, 1.4% active;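 active means inhibition of 40% or more at the single tested concentration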;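 further: wild-type TIM10 isogenic control strain grown at permissive 25 °C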
SUMO Mot1 rescue – inhibitors of SUMOylation pathway: yeast Mot1-301 growth rescue | S. cerevisiae Mot1-301 growth rescue, ATP luminescence, 38.5C; percent above DMSO median, 100 means doubled | growth rescue, % at 18.8 µM | 320,000 tested, 1% active;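 active means every valid replicate shows activation above 250% relative to neutral control wells; inactive means the rest, any valid replicate at or below 250%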;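 further: OY570 slx delta 5 strain wells were the positive control but not used for scaling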
tim23-1 inh – inhibits growth of tim23-1 mutant yeast; inhibition, % at 20 µM; 330,000 tested, 1.3% active; S. cerevisiae tim23-1 growth, BacTiter-Glo luminescence, 24 h;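 active means growth inhibition of the mutant yeast at or above 50%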;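 further: temperature-sensitive mutant grown at 25 °C; plate controls were DMSO-treated mutant yeast for no effect and medium wells lacking yeast for full effect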
PfHsp90 set2 – reduces growth (ATP signal) of yeast expressing P. falciparum Hsp90; S. cerevisiae expressing PfHsp90, BacTiter-Glo ATP, 48 h; yeast lacking PDR1 and PDR3 efflux regulators; inhibition, % at 9.4 µM; 310,000 tested, 0.32% active; AID 504621;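 active means every replicate shows inhibition above about 80%, whatever the replicate mean, limit read from the data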;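 further: 0% = DMSO neutral controls and 100% = 20 µM radicicol positive controls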
tim10-1 inh – tim10-1 yeast growth inhibition. AID 463190. inhibition, % at 20 µM. S. cerevisiae tim10-1 ts strain growth, BacTiter-Glo, 24 h. 330,000 tested, 2.2% active;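 active means inhibition of at least 40%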;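 further: mutant grown at 25 °C; 0% = DMSO wells with yeast and 100% = wells holding no yeast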
Starred values were filed as active, the others as inactive; . = no result shown. The list is not random: actives were taken first. Their share in the collection is about 4.4%.

SMILES | TIM10 inh | SUMO Mot1 rescue | tim23-1 inh | PfHsp90 set2 | tim10-1 inh
CC1CC(=O)c2ccccc2C1C (centres undefined) | . | . | . | 1 | .
O=C(/C=C/c1cccc([N+](=O)[O-])c1)Nc1ccc(NC(=O)c2cccs2)cc1 | -27 | 474* | -6 | 9 | 16
Cc1ccc([C@@H]2CC=C(C(=O)O)[C@H](c3ccc(Cl)cc3)N2S(=O)(=O)c2ccccc2C)cc1 | 9 | 255* | 35 | 3 | 23
O=C(c1csc(Nc2ccccc2Cl)n1)N1CCCC1 | 6 | -19 | 17 | -22 | 26
Cc1ccc(N2C(=O)C3C4C=CC(CNC(=S)Nc5ccc(Cl)cc5)(O4)C3C2=O)cc1 (centres undefined) | 31 | 219 | 15 | 105* | 35
O=C(CSc1nnc(COc2ccc(Cl)cc2)o1)Nc1ccc(N2CCOCC2)cc1 | -13 | . | -26 | -20 | -18
COc1ccc(CNC(=S)Nc2cccc(OC)c2)cc1 | 5 | -12 | 30 | -13 | 19
O=C(NCc1ccc(F)cc1)c1cccs1 | -7 | 318* | 1 | 0 | 11
Cc1ccc(N2C(=O)C3C4C=CC(CNC(=S)N5CCN(c6ccccn6)CC5)(O4)C3C2=O)cc1 (centres undefined) | 3 | -29 | 2 | 104* | 16
O=C(CCCc1c[nH]c2ccccc12)Nc1ccc(S(=O)(=O)Nc2ncccn2)cc1 | -6 | 759* | 10 | 18 | -12
Cc1ccc(N2C(=O)c3ccc(C(=O)O)cc3C2=O)c(C)c1 | 4 | 313* | 9 | -7 | 2
Cc1ccccc1N1CCN(C2CCCN(C(=O)CCC(=O)N(C)C)C2)CC1 (centres undefined) | 7 | 294* | 9 | -8 | 9
CCCCCOc1ccc(Cl)cc1CN1CCOCC1 | -53 | 137 | -6 | 9 | -27
COC(=O)C1CCN(C(=O)CSc2nnc(-c3ccncc3)o2)CC1 | 2 | 312* | -2 | 11 | 9
CCOC(=O)C1CCN(CC(O)COC(CC)c2ccccc2)CC1 (centres undefined) | -27 | 308* | -2 | -14 | -32
Cc1ccc(N/N=C(\C#N)C(N)=S)c(C)c1 | . | 64 | . | 101* | .
CC(C)(C)C1CCC2(CC1)NC(=S)N(c1ccccc1)N2 (centres undefined) | 3 | 302* | -28 | 10 | 25
Cc1ccc([C@@H]2CC=C(C(=O)O)[C@H](c3cccc(F)c3)N2S(=O)(=O)c2ccccc2C)cc1 | 8 | 280* | 29 | -12 | 23
N/C(=N\OC(=O)c1ccc2c(c1)OCO2)c1ccncc1 | -5 | -6 | -1 | 5 | 13
Fc1ccccc1-c1nc(-c2ccc(-c3nn[nH]n3)cc2)no1 | 0 | 12 | -3 | -10 | 0
Nc1cc2c(cc1[N+](=O)[O-])-c1ccccc1C2=NO | . | . | . | 128* | .
N/C(=N\OC(=O)c1ccc(Cl)cc1)c1nonc1N | 23 | 294* | 24 | 1 | 34
O=C(N/N=C/c1ccc(F)cc1)c1cc(-c2ccccn2)nc2ccccc12 | -16 | . | -5 | -4 | -9
COc1ccc(CCN2CC(C(=O)NCCN3CCCC3=O)CCC2=O)cc1 (centres undefined) | -5 | -14 | -7 | -13 | -7
COc1ccc2oc(C(=O)NCc3cc(OC)c(OC)cc3OC)c(C)c2c1 | -2 | 30 | 7 | -3 | -20
SMILES | TIM10 inh | SUMO Mot1 rescue | tim23-1 inh | PfHsp90 set2 | tim10-1 inh
Cc1ccc(S(=O)(=O)NCCC(=O)NNC(=O)c2ccccc2Cl)cc1C | 3 | . | 12 | -4 | 10
Cc1ccc(NC(=S)c2ccccc2)cc1 | 12 | 324* | 22 | 19 | 13
COCCN1Cc2cccc(C(=O)Nc3ccc(-c4nc5ccccc5[nH]4)cc3)c2C1=O | -27 | 689* | -34 | -26 | -8
Cn1c(=O)c2c(-c3ccccc3)n(Cc3cccnc3)cc2n(C)c1=O | -11 | 290* | -4 | 7 | 3
CCOc1ccc(/C=N/NC(=S)NC2CC3C=CC2C3)cc1 (centres undefined) | 20 | -2 | 8 | 6 | 14
CC1OC(CC(=O)O)CC2=C1C(=O)c1c(O)cccc1C2=O (centres undefined) | . | . | . | 106* | .
CNS(=O)(=O)c1ccc2c(c1)C(=O)c1cc(S(=O)(=O)NC)ccc1CC2 | 1 | -22 | 17 | 4 | 8
NNC(=O)c1n[nH]c2c1CC(C1CCCCC1)CC2 (centres undefined) | 16 | -10 | 48 | 10 | 34
O=C(/C=C/c1ccc(F)cc1)Nc1ccc2[nH]c(=O)[nH]c2c1 | -9 | 5 | -23 | 13 | -9
CC(Cl)C(=O)NN=C(c1ccccc1)c1ccccc1 (centres undefined) | -25 | 468* | 8 | 13 | -35
Cc1cc(C(=O)CN2C(=O)CN(C)C2=O)c(C)n1-c1cccc(S(=O)(=O)N2CCOCC2)c1 | 6 | -13 | 13 | -14 | 6
O=C(O)CCSc1ncnc2sc(-c3ccccc3)cc12 | 29 | 31 | 16 | -10 | 0
C(=NN=C(NN=Cc1cccs1)NN=Cc1cccs1)c1cccs1 | . | . | . | -4 | .
COc1ccc(NC(=O)C2CCCN2S(=O)(=O)c2cccc3cccnc23)c(OC)c1 (centres undefined) | -61 | 191 | 0 | 102* | -28
Cc1cc(N2CCN(C)CC2)nc2ccc(NC(=S)N3CCN(c4ccc(Cl)cc4)CC3)cc12 | 3 | 539* | -19 | -3 | 4
CCOc1ccccc1-c1c2cc(O)c(=O)cc-2oc2cc(O)c(O)cc12 | . | . | . | 93* | .
CCCCc1ccc(-c2nc(N)n[nH]2)cc1 | 25 | 840* | 29 | -52 | 36
O=C(Nc1ccc(Br)cc1)C1CCCC1 | -1 | 333* | 26 | -1 | 2
CC(=O)Nc1ccccc1NC(=O)C/C(C)=N/NC(=O)C(=O)N1CCCCC1 | -6 | 1 | -14 | -4 | -5
CN(C)S(=O)(=O)c1cccc(C(=O)Nc2ccccc2)c1 | 7 | -27 | 4 | 7 | -14
Cc1cccc(CNC(=O)CC2C(=O)NCCN2C2CCCC2)c1 (centres undefined) | 0 | 4 | 1 | 21 | -13
O=C(/C=C/c1cccc(Cl)c1)Nc1ncccn1 | 0 | 22 | 20 | 4 | 11
O=C(NCc1ccc2c(c1)OCO2)c1ccc(Br)cc1 | -71 | 11 | 37 | 89* | -21
CCCOc1ccc2c3c(c(=O)oc2c1OCCC)CCCC3 | -7 | -4 | 31 | 21 | 16
CCc1nn(-c2ccccc2)c(N)c1C#N | -4 | 290* | -5 | 3 | 6
Clc1cccc(Nc2nc(-c3ccncc3)cs2)c1 | 22 | 275* | -3 | 1 | 25
O=C(O)C1Oc2ccccc2C1c1ccccc1 (centres undefined) | . | . | . | 24 | .
CCOc1ccc(-n2ccnc(SCC(=O)Nc3ccc(OC)cc3OC)c2=O)cc1 | 15 | 97 | 9 | 16 | 27
